# Shiga inhibitor – A qHTS for Small Molecule Inhibitors of Shiga Toxin; Vero cells, Shiga toxin protein synthesis inhibition reporter; inhibition, % at 38.7 µM; hit rate 9.2% among 290,000; AID 2315, 2010; in the data active = inhibition mostly above about 28%, no sharp cut-off; inactive = mostly below about 43%; also: 0% is about no effect
# MARV entry inh – qHTS for inhibitors of binding or entry into cells for Marburg Virus; Potency, µM (highest dose often 37.8 µM), inactives show at the top dose activity change, negative = inhibition, usual class: inhibitors; hit rate 1.8% among 300,000; Marburg virus pseudotyped entry inhibition, cell reporter; AID 540276, 2011; calls by dose curve; tested in HEK293 cells; also: potency is read from the fitted curve at half-maximal effect; % is scaled to controls: 0 for no effect and ±100 for the full control effect
# Cycloheximide cs – Cycloheximide Counterscreen for Small Molecule Inhibitors of Shiga Toxin. cell reporter, cycloheximide protein synthesis inhibition counterscreen. max response, %. AID 2314, 2010. hit rate 12% among 300,000; in the data active = max response mostly above about 13%, no sharp cut-off; inactive = mostly below about 14%; also: read at 38.3 µM for the half of the compounds with a filed dose; 0% is about no effect
# LASV entry inh – qHTS for Inhibitors of binding or entry into cells for Lassa Virus | AID 540256, 2011 | hit rate 1.2% among 300,000 | Lassa virus pseudotype entry inhibition, cell reporter | Potency, µM (highest dose often 37.9 µM), without a hit: at the highest dose activity change, negative = inhibition, usual class: inhibitors; calls by dose curve; tested in HEK293 cells; also: potency is read from the fitted curve at half-maximal effect; % is scaled to controls: 0 for no effect and ±100 for the full control effect; nearly all actives have a fitted effect of over 50% in size
# Numbers without * were called inactive; ? = inconclusive; . = no result given; + = active, no number; [ ] = another dose, or the depositor's remark. A selection: hits, their analogues and other compounds. The true share with any hit is near 12%.
SMILES,Shiga inhibitor,MARV entry inh,Cycloheximide cs,LASV entry inh
Cc1cc(C(=O)Nc2ccc(N3CCOCC3)c(Cl)c2)c(C)o1,42*,.,34*,.
Nc1[nH]n(-c2ccccc2)c(=O)c1N=Nc1ccc2ncsc2c1,38*,.,41*,.
CC(C)c1ccc(-n2cnn(-c3ncccc3[N+](=O)[O-])c2=O)cc1,77*,-22%[46.1 µM],34*,?
Cc1ccc(Cl)cc1Nc1nc(-c2sc(NC(=O)c3ccccc3)nc2C)cs1,38,-5%,12,.
CC(C)(C)NC(=O)C(c1ccc(O)cc1)N(C(=O)Cn1nnc(-c2ccc(F)cc2)n1)c1ccccc1F (centres undefined),-17,.,-5,.
CCOc1ccc(-n2c(C)c(C(C)=O)c3cc(OC(C)=O)ccc32)cc1,-11,.,-1,.
Cc1cccc(-n2ccc(=O)c(C(=O)Nc3ccc(S(=O)(=O)Nc4nccc(C)n4)cc3)n2)c1,-5,.,-9,.
COc1ccccc1-c1nn2c(-c3ccccc3Cl)nnc2s1,22,1%,-2,.
CCOC(=O)N1CCN(C(=O)c2cc(COc3c(F)cccc3F)on2)CC1,129*,?,74*,?
CCOc1ccc(C(=O)OC2CC3CCC(C2)N3C)cc1 (centres undefined),27,.,22*,.
O=C(Nc1cc2c(cc1Cl)OCCCO2)c1ccccc1,99*,?,31*,13%
Cc1ccc(C(=O)O)c(C(=O)Nc2nc(C)cs2)c1,-8,23%,-3,-4%
Cc1cc(-c2csc(NCc3ccccc3)n2)c(C)n1C,17,1%[46.1 µM],-3,2%[46.1 µM]
O=C(CCNS(=O)(=O)c1ccccc1C(F)(F)F)N1CCN(C(c2ccccc2)c2ccccc2)CC1,.,7.1µM*,.,?
C/C=C/C(=O)OCC(=O)Nc1nc2ccc(C)cc2s1,-3,-27%,7,18%
O=C(Nc1ccccc1)Nc1ccc2ccccc2c1,81*,.,52*,.
CC(C)CC1CC(C)(c2csc(NNC(=O)c3ccccc3)n2)OC1=O (centres undefined),18,.,20,.
Cc1ccn2cc(-c3cccc(NC(=O)c4ccccc4)c3)nc2c1,44*,-19%,60*,5%
COc1cccc(CNC(=O)COc2ccc(C(=O)c3ccccc3)cc2)c1,-5,-31%[46.1 µM],-6,?
CCOC(=O)C1(C)C=C(Nc2ccc(C)cc2)C(=O)N1c1ccccc1 (centres undefined),.,-8%[46.1 µM],.,22%[46.1 µM]
Cc1nc2ncnn2c(N2CCN(c3cccc(C(F)(F)F)c3)CC2)c1C,-36,-15%,-1,?
CC(OC(=O)CSc1ccc(F)cc1)C(=O)NC1(C#N)CCCCC1 (centres undefined),18,-6%[46.1 µM],7.3*,-14%[46.1 µM]
Cc1ccc(NC(=O)CN2C(=O)COc3ccc(S(=O)(=O)NC4CCCC4)cc32)cc1Cl,.,.,.,0%[46.1 µM]
CC(=O)c1cccc(NC(=O)c2cc(-c3ccco3)nc3ccccc23)c1,33*,?,13,-21%
O=C(O)c1ccccc1C=NNc1ccc([N+](=O)[O-])cn1,.,2%[46.1 µM],.,?
SMILES,Shiga inhibitor,MARV entry inh,Cycloheximide cs,LASV entry inh
COc1cccc(CNC(=O)C2CCCN(S(=O)(=O)c3c(C)[nH]c(=O)[nH]c3=O)C2)c1 (centres undefined),25,21%,4,7%
CN(C)c1ccc(/C=N/n2c(C3CCCCC3)n[nH]c2=S)cc1,-5,2.2µM*,-3,?
COc1ccc(CN2CCN(CCCCOc3ccc(Cl)cc3)CC2)c(OC)c1OC,4,?,8,-12%[46.1 µM]
Nc1ccc(Oc2ccc3nc(-c4ccccc4)c(-c4ccccc4)nc3c2)cc1,-7,?,1,?
c1ccc(-c2noc(-c3ccco3)n2)nc1,36*,?,29*,?
Cc1ccsc1C(=O)Nc1ccc(C(=O)O)cc1,10,5%,-1,1%
Cc1ccc(CN(C(=O)c2ccc([N+](=O)[O-])cc2)c2ccccn2)cc1,.,23%[46.1 µM],.,-18%[46.1 µM]
Nc1ccccc1SSc1ccccc1N,127*,.,69*,.
Cc1cccc(NC(=O)c2cccc(C(=O)Nc3cccc(C)n3)c2)n1,7,?,-2,-3%
COc1ccc(-c2noc(N3CCC(C(=O)NCCCN4CCCC(C)C4)CC3)n2)cc1 (centres undefined),18,.,+,.
Cn1c(CN2CCCCC2)nc2cc(NC(=O)c3cccs3)ccc21,43*,5%,28*,17%
COCCNC(=S)N/N=C(\C)c1cccc(C(F)(F)F)c1,-13,-7%,-2,?
CCOC(=O)C1(Cc2ccccc2C)CCCN(C(=O)CN2CCCCC2=O)C1 (centres undefined),29,18%[46.1 µM],7,-14%[46.1 µM]
CCCC(=O)Nc1ccc(NC(=O)c2ccccc2)nc1,40*,?,21*,?
CCOc1ccc(-n2c(C)c(C(=O)O)c3cc(OC)ccc32)cc1,7,6.3µM*,0,?
COc1cccc(CN2CCC(Oc3ccc(C(=O)N4CCCCC4)cc3)CC2)c1O,-5,?,6,-11%
CCOc1cccc(/C=C/c2ccc3cccc(O)c3n2)c1O,139*,?,27*,?
O=C(C1CC12CCCC2)N1CCC(CO)(Cc2ccccc2Cl)CC1 (centres undefined),24,.,1,.
COc1ccc2nc(C)cc(SCC(=O)NNC(=O)COc3ccccc3)c2c1,-13,-15%,0,-5%
Nc1ccc(-c2ccc(N)cc2)cc1,.,-8%,.,0%
CCOC(=O)C1=C(C)N=c2s/c(=C/c3ccco3)c(=O)n2C1c1cccc(OC)c1 (centres undefined),33,?,21*,?
Cc1cc(NC(=O)COC(=O)c2ccccc2S(=O)(=O)N(C)c2ccccc2)no1,-10,?,-2,2.5µM*
COc1cc(C(C)=O)ccc1OCc1nnc(-c2ccccc2Br)o1,60*,?,16*,5%[46.1 µM]
Cc1cccc(-c2oc3ccc(-c4ccc5c(c4)OCO5)cc3c2/C=C/c2ccc(N)cc2)c1,-5,.,1,.
CCOC(=O)Cc1csc(NC(=O)c2ccc3ncsc3c2)n1,83*,.,29*,.
SMILES,Shiga inhibitor,MARV entry inh,Cycloheximide cs,LASV entry inh
Cc1nc2scc(C)n2c(=O)c1S(=O)(=O)Nc1ccc(OC(F)(F)F)cc1,-7,.,6,.
COc1ccccc1C(=O)N/N=C/c1c[nH]c2ccccc12,42*,.,32*,.
COc1ccc(/C=C/C(=O)c2ccc[nH]2)cc1OC,51,?,30*,?
CN1C(=O)N(c2ccccc2)[C@@H](Nc2nncs2)C1(C)C,.,0%,.,.
COc1ccccc1CP(=O)(c1ccccc1)c1ccccc1,2,5%,-1,6%
COc1ccc(C(=O)NCC(=O)OCc2c(Cl)cccc2Cl)cc1OC,.,?,.,-5%
CCn1c(NCc2ccc(N(C)C)cc2)nc2ccccc21,35*,-14%,30*,21%
COc1ccc(S(=O)(=O)N2CCN(c3ccccc3OC)CC2)cc1-c1noc(C)n1,-7,7%[46.1 µM],8,8%[46.1 µM]
Cc1cc(C)c(C#N)c(SCc2nnc(-c3ccccc3[N+](=O)[O-])o2)n1,70*,?,47*,?
